Experimental data from the supplement of paper PMC10515830.
Counter-ions that a name gives are not always drawn.

System: Danio rerio larvae (5 dpf)
Experiment: difference in activity during first hour vs DMSO (percentage points); higher = more activity than DMSO
Details: 10 µM; exposure time 6 h
Outline: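 Wild-type zebrafish larvae at 5 dpf were kept in 96-well plates and exposed for 6 h to 100 µL egg water holding library compound at a final concentration of 10 µM. From 3 h into exposure, the plates were held at 28.5 ℃ and photographed every 6 s through a 3-h programme of moving lines and 100 ms, 400Hz tones. Each behaviour was scored by Z-LaP Tracker, a DeepLabCut model, and averaged over 48 larvae per compound. Every value gives the compound mean minus the vehicle control mean, in percentage points.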

Compound | difference in activity during first hour
COc1ccccc1OCCNCC(O)COc1cccc2[nH]c3ccccc3c12 (stereo not given) [Carvedilol] | -3.13
CC(=O)OCC(=O)[C@@]1(O)CC[C@H]2[C@@H]3CCC4=CC(=O)CC[C@]4(C)[C@@]3(F)[C@@H](O)C[C@@]21C [Fludrocortisone Acetate] | -1.84
CC(=O)S[C@@H]1CC2=CC(=O)CC[C@]2(C)[C@H]2CC[C@@]3(C)[C@@H](CC[C@@]34CCC(=O)O4)[C@H]12 [Spironolactone] | 0.438
COc1cc2c(cc1OC)CC(=O)N(CCCN(C)C[C@H]1Cc3cc(OC)c(OC)cc31)CC2 [Ivabradine (hydrochloride)] | 14.5
Cc1ccc(Nc2nccc(N(C)c3ccc4c(C)n(C)nc4c3)n2)cc1S(N)(=O)=O [Pazopanib] | -7.88
COC(=O)c1ccc2c(c1)NC(=O)/C2=C(\Nc1ccc(N(C)C(=O)CN2CCN(C)CC2)cc1)c1ccccc1 | -11.1
C[C@@H](O)[C@@H]1NC(=O)[C@H](CCCCN)NC(=O)[C@@H](Cc2c[nH]c3ccccc23)NC(=O)[C@H](Cc2ccccc2)NC(=O)[C@@H](NC(=O)[C@H](N)Cc2ccccc2)CSSC[C@@H](C(=O)N[C@H](CO)[C@@H](C)O)NC1=O [Octreotide (acetate)] | -5.09
CN1C(=O)CC(C)(c2ccccc2)C1=O (stereo not given) [Methsuximide] | 7.45
CNC(=C[N+](=O)[O-])NCCSCc1ccc(CN(C)C)o1 [Ranitidine (hydrochloride)] | 11.1
CC(=O)N[C@@H](CS)C(=O)O [N-acetyl-L-Cysteine] | 14.1
